Compound activity as filed in PubChem BioAssay.
3CLpro inhibitor: SARS-CoV 3CLpro protease inhibition | inhibition, % at 6 µM | P0C6X7 | recombinant SARS-CoV 3CLpro, quenched FRET peptide cleavage | hit rate 0.14% among 290,000; in the data active means inhibition above about 12%
BoNT-F LC inh: inhibitors of Botulinum neurotoxin F light chain protease; hit rate 0.22% among 360,000; inhibition, % at 10 µM; AID 588497; Multiplex microsphere protease cleavage assay, flow cytometry; in the data active means inhibition above about 35%, passing the limit was not always enough; inconclusive means no clear call, values can overlap the other calls; further: plate controls were buffer without enzyme for full effect and enzyme alone for no effect
Bead autofluor: compound fluorescence in toxin protease inhibitor counterscreen | compound autofluorescence counterscreen, microsphere flow cytometry; stronger effect = higher value | AID 624483 | fluorescence intensity (no concentration beside the values) | hit rate 3.1% among 360,000; in the data active means fluorescence intensity above about 16000; inconclusive means no clear call, values can overlap the other calls
Anthrax LF prot: blocks Bacillus anthracis lethal factor protease; P15917; multiplex microsphere protease cleavage assay, LF; inhibition, % at 10 µM; hit rate 0.12% among 360,000; AID 588501; further: plate controls were buffer without enzyme for full effect and enzyme alone for no effect
BoNT-A LC inh2: blocks Botulinum neurotoxin A light chain protease | inhibition, % at 10 µM | multiplex microsphere protease substrate cleavage, flow cytometry | hit rate 0.17% among 360,000; further: plate controls were buffer without enzyme for full effect and enzyme alone for no effect
* marks the source's active call; other numbers are inactive results; ? = inconclusive; · = not tested or not shown. An excerpt weighted towards active compounds, which were near 3.5% of everything screened. Unless noted, no stated cut-off is given here; in the data, active means inhibition above about 30%; inconclusive means no clear call, values can overlap the other calls; inactive means below that.

SMILES	3CLpro inhibitor	BoNT-F LC inh	Bead autofluor	Anthrax LF prot	BoNT-A LC inh2
Cc1ccc(C2(C)NC(=O)N(Cc3c(C)noc3C)C2=O)cc1 (centres undefined)	-5.3	-2.4	3074	0.5	0.5
COc1ccc(-c2cnc3c(NC(C)=O)cc(-c4ccc(S(C)(=O)=O)cc4)cn23)cc1OC	·	-2.4	3583	-8.3	0.5
O=C(Nc1cccc(S(=O)(=O)N2CCCCC2)c1)C1CCCC1	·	-19.1	6222	0.7	-2.0
N#Cc1ccc(-c2ccc(F)cc2)nc1Oc1ccc(F)cc1	-0.7	1.4	21827*	-2.9	1.7
CCn1c(=O)cc(OCC(=O)Nc2ccc(OC)c(OC)c2)c2ccccc21	-2.7	-2.2	2067	0.4	-0.3
C=CCNC(=O)c1ccc(C2SCC(=O)N2Cc2ccco2)cc1 (centres undefined)	0.0	-3.5	4393	1.0	0.1
CCOC(=O)C1CCN(S(=O)(=O)c2ccc3c(ccn3C)c2)CC1	-6.4	3.3	5006	0.0	0.0
CC1=Nc2ccccc2/C1=C\c1nc(-c2ccc(C(F)(F)F)cc2)oc1O	2.0	-47.4	17953*	6.2	9.5
CC1CCN(C(=O)C(=O)Nc2sc3c(c2C(=O)O)CC(C)(C)OC3)CC1	1.9	-8.1	6018	-5.1	0.3
CCN(CC)S(=O)(=O)c1ccc(Cl)c(C(=O)OC)c1	1.1	-3.6	17005*	0.8	?
CC1SC(c2ccc(Cl)cc2)NC1=O (centres undefined)	3.1	-3.1	2389	0.5	-0.1
CN(C)N=Nc1ccc(S(=O)(=O)N2CCSC2C(=O)O)cc1 (centres undefined)	-4.9	-9.8	25952*	-3.0	?
COc1ccccc1CC(NC(C)=O)C(=O)N1CCN(C(=O)c2cccs2)CC1 (centres undefined)	-0.6	-7.1	2805	-0.5	0.1
O=S1(=O)CC2(N3CCOCC3)CCCCCCC21 (centres undefined)	0.5	-1.1	23822*	0.0	-1.9
Cc1c(Cl)cccc1NC(=O)[C@@H](NC(=O)c1ccccc1Cl)C(C)C	-3.6	-7.3	2600	-0.8	-2.8
O=C(Cn1cnc(S(=O)(=O)N2CCCCC2)c1)Nc1ccc(OC(F)(F)F)cc1	9.3	10.4	4115	5.5	12.6
CC(C)c1nnc(NC(=O)CSc2nc3ccccc3s2)s1	2.3	5.2	20149*	-11.6	3.9
CCN(CC(=O)Nc1cc(Cl)ccc1C)C(=O)CN1C(=O)NC(CC)(c2ccccc2)C1=O (centres undefined)	·	13.2	?	?	2.9
S=c1nc[nH]c2c1sc1nc(-c3ccccc3)c3c(c12)CCCC3	0.9	1.8	2613	5.1	10.9
CCn1cc(C(=O)Nc2ccccc2C(=O)OC)cn1	·	?	3528	1.9	2.8
COc1ccc(NC(=O)CCC(=O)Nc2nnc(C(F)(F)F)s2)c(OC)c1	5.2	-2.0	18599*	-10.2	1.4
Cn1c(SCc2ccc([N+](=O)[O-])cc2)nnc1-c1cccnc1	-3.1	0.7	2586	-2.1	-0.6
O=[N+]([O-])c1ccc(N2CCN(S(=O)(=O)c3ccccc3)CC2)c2cccnc12	6.9	-0.6	4279	-0.2	-0.4
Cc1cccc(N2CCN(C(=O)CSCc3c(C)noc3C)CC2)c1C	-2.1	-1.5	23925*	0.6	-0.4
Cc1nn(-c2ccccc2)c(C)c1/C=N/NC(=O)CSc1nnc(SCc2cccc3ccccc23)s1	-3.9	-0.9	2046	-1.6	-1.4
SMILES	3CLpro inhibitor	BoNT-F LC inh	Bead autofluor	Anthrax LF prot	BoNT-A LC inh2
O=C(COc1ccccc1Br)NCc1ccco1	0.7	-0.2	16469*	-0.2	-0.7
O=C(CSc1nnc2scc(-c3ccccc3)n12)Nc1ccc2c(c1)OCCO2	-3.9	-4.9	16931*	1.5	?
CC1(C)C(c2ccccc2)=NC(c2cccnc2)N1O (centres undefined)	1.5	0.0	21816*	0.2	?
CN1CCN(c2nc(-c3ccc(Cl)cc3Cl)nc3ccccc23)CC1	0.5	-24.2	4048	1.8	-3.2
Cn1c(Cc2ccccc2)nnc1SCC(=O)Nc1ccccc1	-3.0	-14.9	7070	-3.7	-3.4
COc1cc(NC(=O)c2cc3nc(C4CC4)cc(C(F)(F)F)n3n2)c(OC)cc1Cl	5.1	-2.9	24788*	-2.6	-3.5
Cc1ccc(P(=O)(CC(=O)O)c2ccc(C)cc2)cc1	1.1	-6.7	24105*	-2.6	-3.0
CS(=O)(=O)Nc1ccc(C(=O)NC2CCCC2)cc1	-2.2	-1.0	20262*	-2.0	-0.3
COc1ccc(OC)c(S(=O)(=O)NCc2ccccc2)c1	-5.0	-5.9	16582*	-3.1	-1.1
CCOC(=O)C1=C(Cn2cnc3ccccc32)NC(=O)NC1c1ccc(OC)cc1 (centres undefined)	7.1	-1.4	16933*	2.2	-1.2
